# Biological target: Ribosomal protein S6 kinase alpha-5 (Homo sapiens) (UniProt O75582);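 note: mean inhibition of MSK1, from screening of the GSK PKIS inhibitor set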
# Conditions: at 1 µM
# Sequence of Ribosomal protein S6 kinase alpha-5 (Homo sapiens) (O75582 whole entry, looked up): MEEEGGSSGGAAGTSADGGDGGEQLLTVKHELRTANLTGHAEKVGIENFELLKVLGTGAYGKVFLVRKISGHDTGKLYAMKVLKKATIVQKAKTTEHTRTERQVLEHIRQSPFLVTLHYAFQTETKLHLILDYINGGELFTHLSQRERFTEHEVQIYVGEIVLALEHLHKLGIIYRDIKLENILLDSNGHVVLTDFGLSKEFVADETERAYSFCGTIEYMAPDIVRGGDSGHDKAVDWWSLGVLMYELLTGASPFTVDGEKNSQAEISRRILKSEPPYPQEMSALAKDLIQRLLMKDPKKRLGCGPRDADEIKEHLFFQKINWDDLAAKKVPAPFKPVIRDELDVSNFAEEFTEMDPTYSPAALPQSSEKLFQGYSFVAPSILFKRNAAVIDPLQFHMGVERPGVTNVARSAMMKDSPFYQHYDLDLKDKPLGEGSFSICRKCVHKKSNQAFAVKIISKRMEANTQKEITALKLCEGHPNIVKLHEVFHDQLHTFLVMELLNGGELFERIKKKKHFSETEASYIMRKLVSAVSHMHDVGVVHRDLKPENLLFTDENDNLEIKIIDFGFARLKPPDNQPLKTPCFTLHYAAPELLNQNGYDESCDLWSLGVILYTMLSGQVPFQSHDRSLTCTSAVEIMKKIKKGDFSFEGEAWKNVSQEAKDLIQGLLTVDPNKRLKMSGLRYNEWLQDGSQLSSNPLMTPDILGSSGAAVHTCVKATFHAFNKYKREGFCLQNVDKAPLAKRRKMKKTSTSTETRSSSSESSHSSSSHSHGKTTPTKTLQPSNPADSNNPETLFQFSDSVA
row,SMILES,inhibition [%]
1,CN(C)CCCn1c(-c2nonc2N)nc2cnccc21,28.7
2,CN(c1ccc(NC(=O)Nc2ccc(OC(F)(F)F)cc2)cc1)c1ccnc(Nc2cccc(S(N)(=O)=O)c2)n1,-1.11
3,O=C(Nc1ccc(Oc2ccc3[nH]c(NC(=O)c4ccco4)nc3c2)cc1)Nc1cc(C(F)(F)F)ccc1F,1.79
4,c1ccc(Cc2nc3ccc(Nc4ncnc5ccccc45)cc3[nH]2)cc1,4.26
5,C[C@@H](Oc1cc(-n2cnc3ccc(OCC4CCN(C)CC4)cc32)sc1C(N)=O)c1ccccc1C(F)(F)F,-0.6
6,Nc1nccc(-c2c(-c3ccc(F)cc3)nn3cc(C(F)(F)F)ccc23)n1,-2.88
7,NC(=O)c1cccc(Nc2nccc(Nc3cccc(F)c3)n2)c1,0.2
8,Nc1nccc(C#Cc2cncnc2Nc2ccc(OCc3cccc(F)c3)c(Cl)c2)n1,4.83
9,NC(=O)c1sc(-n2cnc3ccccc32)cc1OCc1ccccc1Br,10
10,CN(C)c1cc2c(Nc3ccc4c(cnn4Cc4ccccc4)c3)ncnc2cn1,6.2
11,NS(=O)(=O)c1ccc(-c2cc3ccncc3cc2OCc2ccccc2)cc1,0.96
12,Nc1ccc(C#Cc2cncnc2Nc2ccc(OCc3cccc(F)c3)c(Cl)c2)cc1,-0.19
13,FC(F)(F)c1ccc(-c2nn3ncccc3c2-c2ccnc(Nc3ccc4c(c3)OCCO4)n2)cc1,4.3
14,Cc1cc(-c2ccccn2)cc(C)c1/C=C/c1cncc(-c2nn[nH]n2)c1,2.91
15,CCn1c(-c2nonc2N)nc2c(C#CC(C)(C)O)nc(OCCNC)cc21,2.97
16,Oc1cccc(-c2nc(-c3ccccc3)[nH]c2-c2ccncc2)c1,4.64
17,C[C@@H](Oc1cc(-n2cnc3ccc(OC[C@@H](O)CO)cc32)sc1C(N)=O)c1ccccc1Cl,-0.54

row,SMILES,inhibition [%]
1,OCc1ccc(-c2nc(-c3ccccn3)c(-c3ccc4c(c3)OCO4)[nH]2)cc1,3.7
2,Cc1ccc(NC(=O)CC2CC2)cc1-c1ccc(C(=O)NCC2CC2)cc1,8.13
3,COc1ccc(-c2nn3ncccc3c2-c2ccnc(Nc3cccc(C(F)(F)F)c3)n2)cc1,-0.09
4,Cc1ccc2c(c1)/C(=N/Nc1ccc(S(N)(=O)=O)cc1)C(=O)N2,1.23
5,COc1cc(/C=N/Nc2ncnc3c2cnn3C(C)C)ccc1O,3.54
6,NS(=O)(=O)c1ccc(NC=C2C(=O)Nc3ccc4ncsc4c32)cc1,23.1
7,COc1cc(Nc2nccc(-c3cnn4ncccc34)n2)cc(OC)c1,7.26
8,CCS(=O)(=O)c1ccc(OC)c(Nc2nccc(N(C)c3ccc4c(C)n[nH]c4c3)n2)c1,1.28
9,Cc1ccc(Nc2ccnc(Nc3cccc(C(N)=O)c3)n2)cc1O,1.01
10,CS(=O)(=O)Nc1cccc(-c2ccc3c(NC(=O)C4CC4)n[nH]c3c2)c1,1.04
11,NS(=O)(=O)c1ccc(Nc2cc(-c3cccc(O)c3)n[nH]2)cc1,5.94
12,COC(=O)c1cncc(/C=C/c2c(C)cc(O)cc2C)c1,4.33
13,COc1cc2ncnc(Nc3ccc(C)c(O)c3)c2cc1OC,4.76
14,COC(=O)Nc1nc2cc(Oc3ccc(NC(=O)Nc4cccc(Br)c4)cc3)ccc2[nH]1,1.7
15,[O-][S+]1CCN(Cc2ccc(-c3ccc4ncnc(Nc5ccc(OCc6ccccc6)c(Cl)c5)c4c3)o2)CC1,1.03
16,COc1cc2ncn(-c3cc(OCc4ccccc4S(C)(=O)=O)c(C#N)s3)c2cc1OC,11

# Biological target: Ribosomal protein S6 kinase alpha-4 (Homo sapiens) (UniProt O75676);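 note: values are mean inhibition of MSK2, from GSK PKIS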
# Sequence (O75676 whole entry, looked up): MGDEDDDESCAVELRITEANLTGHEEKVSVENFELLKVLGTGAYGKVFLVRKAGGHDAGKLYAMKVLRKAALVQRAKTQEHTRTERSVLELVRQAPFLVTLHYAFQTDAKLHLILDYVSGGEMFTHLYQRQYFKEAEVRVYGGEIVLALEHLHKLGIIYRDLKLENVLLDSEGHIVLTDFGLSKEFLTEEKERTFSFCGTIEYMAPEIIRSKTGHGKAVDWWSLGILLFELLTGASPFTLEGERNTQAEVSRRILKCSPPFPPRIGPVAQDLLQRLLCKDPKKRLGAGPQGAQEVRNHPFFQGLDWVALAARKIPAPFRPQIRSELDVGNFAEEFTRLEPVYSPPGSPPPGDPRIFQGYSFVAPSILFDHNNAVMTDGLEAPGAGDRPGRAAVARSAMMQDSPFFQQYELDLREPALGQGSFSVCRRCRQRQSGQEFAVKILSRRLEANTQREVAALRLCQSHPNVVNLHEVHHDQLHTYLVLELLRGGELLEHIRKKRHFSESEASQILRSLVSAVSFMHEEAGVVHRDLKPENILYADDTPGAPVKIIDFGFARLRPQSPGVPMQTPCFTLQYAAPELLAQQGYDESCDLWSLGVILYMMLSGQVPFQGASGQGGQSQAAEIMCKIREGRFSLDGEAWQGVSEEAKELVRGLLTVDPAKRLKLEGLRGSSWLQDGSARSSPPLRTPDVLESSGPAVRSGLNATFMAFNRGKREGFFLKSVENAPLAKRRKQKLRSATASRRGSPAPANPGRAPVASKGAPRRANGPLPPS
# Conditions: at 0.1 µM
row,SMILES,inhibition [%]
1,CN(C)CCCn1c(-c2nonc2N)nc2cnccc21,3.18
2,CN(c1ccc(NC(=O)Nc2ccc(OC(F)(F)F)cc2)cc1)c1ccnc(Nc2cccc(S(N)(=O)=O)c2)n1,2
3,O=C(Nc1ccc(Oc2ccc3[nH]c(NC(=O)c4ccco4)nc3c2)cc1)Nc1cc(C(F)(F)F)ccc1F,1.72
4,c1ccc(Cc2nc3ccc(Nc4ncnc5ccccc45)cc3[nH]2)cc1,0.49
5,C[C@@H](Oc1cc(-n2cnc3ccc(OCC4CCN(C)CC4)cc32)sc1C(N)=O)c1ccccc1C(F)(F)F,0
6,Nc1nccc(-c2c(-c3ccc(F)cc3)nn3cc(C(F)(F)F)ccc23)n1,1.24
7,NC(=O)c1cccc(Nc2nccc(Nc3cccc(F)c3)n2)c1,0.68
8,Nc1nccc(C#Cc2cncnc2Nc2ccc(OCc3cccc(F)c3)c(Cl)c2)n1,1.39
9,NC(=O)c1sc(-n2cnc3ccccc32)cc1OCc1ccccc1Br,2.12
10,CN(C)c1cc2c(Nc3ccc4c(cnn4Cc4ccccc4)c3)ncnc2cn1,2.42
11,NS(=O)(=O)c1ccc(-c2cc3ccncc3cc2OCc2ccccc2)cc1,1.86
12,Nc1ccc(C#Cc2cncnc2Nc2ccc(OCc3cccc(F)c3)c(Cl)c2)cc1,1.93
13,FC(F)(F)c1ccc(-c2nn3ncccc3c2-c2ccnc(Nc3ccc4c(c3)OCCO4)n2)cc1,5.05
14,Cc1cc(-c2ccccn2)cc(C)c1/C=C/c1cncc(-c2nn[nH]n2)c1,0.46
15,CCn1c(-c2nonc2N)nc2c(C#CC(C)(C)O)nc(OCCNC)cc21,3.16
16,Oc1cccc(-c2nc(-c3ccccc3)[nH]c2-c2ccncc2)c1,1.9
17,C[C@@H](Oc1cc(-n2cnc3ccc(OC[C@@H](O)CO)cc32)sc1C(N)=O)c1ccccc1Cl,0.35

row,SMILES,inhibition [%]
1,OCc1ccc(-c2nc(-c3ccccn3)c(-c3ccc4c(c3)OCO4)[nH]2)cc1,1.01
2,Cc1ccc(NC(=O)CC2CC2)cc1-c1ccc(C(=O)NCC2CC2)cc1,2.17
3,COc1ccc(-c2nn3ncccc3c2-c2ccnc(Nc3cccc(C(F)(F)F)c3)n2)cc1,2.61
4,Cc1ccc2c(c1)/C(=N/Nc1ccc(S(N)(=O)=O)cc1)C(=O)N2,-1.41
5,COc1cc(/C=N/Nc2ncnc3c2cnn3C(C)C)ccc1O,2.2
6,NS(=O)(=O)c1ccc(NC=C2C(=O)Nc3ccc4ncsc4c32)cc1,28.8
7,COc1cc(Nc2nccc(-c3cnn4ncccc34)n2)cc(OC)c1,2.85
8,CCS(=O)(=O)c1ccc(OC)c(Nc2nccc(N(C)c3ccc4c(C)n[nH]c4c3)n2)c1,2.02
9,Cc1ccc(Nc2ccnc(Nc3cccc(C(N)=O)c3)n2)cc1O,2.41
10,CS(=O)(=O)Nc1cccc(-c2ccc3c(NC(=O)C4CC4)n[nH]c3c2)c1,0.62
11,NS(=O)(=O)c1ccc(Nc2cc(-c3cccc(O)c3)n[nH]2)cc1,2.94
12,COC(=O)c1cncc(/C=C/c2c(C)cc(O)cc2C)c1,2.57
13,COc1cc2ncnc(Nc3ccc(C)c(O)c3)c2cc1OC,4.36
14,COC(=O)Nc1nc2cc(Oc3ccc(NC(=O)Nc4cccc(Br)c4)cc3)ccc2[nH]1,2.29
15,[O-][S+]1CCN(Cc2ccc(-c3ccc4ncnc(Nc5ccc(OCc6ccccc6)c(Cl)c5)c4c3)o2)CC1,-0.52
16,COc1cc2ncn(-c3cc(OCc4ccccc4S(C)(=O)=O)c(C#N)s3)c2cc1OC,3.93

# From ChEMBL document CHEMBL1961873, “Compounds: GSK PKIS; Assays: Nanosyn kinase panel” (2012)
